# Measured values taken from article PMC7862700, “An all-to-all approach to the identification of sequence-specific readers for epigenetic DNA modifications on cytosine”.
# Experiments:
# Experiment in all cases: DAPPL (digital affinity profiling via proximity ligation, sequencing); 10 mM Tris-HCl pH 7.5, 50 mM NaCl, 1 mM DTT, 4% glycerol, room temperature, 30 min; GST-TFs on glutathione beads, 16-mer random dsDNA library, 0.1% formaldehyde crosslink after washing; high values mean tight binding
# Details in all cases: protein: recombinant; tags: N-terminal GST; dsDNA, one strand shown
# ELK1 = molecular target: T1, ELK1 (Homo sapiens, UniProt P19419 1-428)
# T1 sequence: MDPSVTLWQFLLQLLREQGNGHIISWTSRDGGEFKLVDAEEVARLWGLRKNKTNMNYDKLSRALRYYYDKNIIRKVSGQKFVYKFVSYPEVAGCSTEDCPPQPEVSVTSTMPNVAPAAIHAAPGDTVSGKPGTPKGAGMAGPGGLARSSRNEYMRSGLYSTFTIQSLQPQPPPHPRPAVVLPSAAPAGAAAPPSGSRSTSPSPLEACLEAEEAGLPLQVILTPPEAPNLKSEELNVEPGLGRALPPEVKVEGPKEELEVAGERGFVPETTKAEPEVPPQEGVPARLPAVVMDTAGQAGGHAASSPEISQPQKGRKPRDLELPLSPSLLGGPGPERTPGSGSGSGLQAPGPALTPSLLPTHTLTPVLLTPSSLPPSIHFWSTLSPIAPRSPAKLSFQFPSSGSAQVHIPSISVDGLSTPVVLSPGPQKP
# Method in brief: (§1)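 Binding signal is each hexamer's read frequency for a factor divided by its frequency in the tag-only sample. The factors were GST-fused human transcription factors from yeast, captured on glutathione beads, DNA-barcoded and pooled with that sample. Pools were incubated with 200 nmole of a random double-stranded 16-mer DNA library in Tris/NaCl/DTT/glycerol buffer at room temperature for 30 min, then washed, crosslinked with 0.1% formaldehyde, proximity-ligated with BsaI/T4 ligase (1 h, 37 °C), PCR-amplified and sequenced on an Illumina NextSeq500.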
# GABPA = molecular target: T2, GABPA (Homo sapiens, UniProt Q06546 1-454)
# T2 sequence: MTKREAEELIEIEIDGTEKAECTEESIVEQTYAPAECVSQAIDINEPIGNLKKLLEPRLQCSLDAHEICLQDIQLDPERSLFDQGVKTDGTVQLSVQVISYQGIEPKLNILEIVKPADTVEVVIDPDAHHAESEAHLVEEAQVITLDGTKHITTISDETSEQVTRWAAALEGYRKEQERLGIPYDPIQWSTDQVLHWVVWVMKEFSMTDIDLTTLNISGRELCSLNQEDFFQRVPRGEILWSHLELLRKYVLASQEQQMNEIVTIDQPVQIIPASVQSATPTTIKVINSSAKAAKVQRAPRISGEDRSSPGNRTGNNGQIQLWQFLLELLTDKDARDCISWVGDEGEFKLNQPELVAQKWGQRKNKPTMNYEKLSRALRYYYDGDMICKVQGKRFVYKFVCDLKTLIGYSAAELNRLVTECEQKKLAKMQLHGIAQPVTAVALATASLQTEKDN
# Method in brief: as §1
# ELF1 = ELF1 (Homo sapiens, UniProt P32519 1-619)
# Chain of ELF1 (P32519 whole entry): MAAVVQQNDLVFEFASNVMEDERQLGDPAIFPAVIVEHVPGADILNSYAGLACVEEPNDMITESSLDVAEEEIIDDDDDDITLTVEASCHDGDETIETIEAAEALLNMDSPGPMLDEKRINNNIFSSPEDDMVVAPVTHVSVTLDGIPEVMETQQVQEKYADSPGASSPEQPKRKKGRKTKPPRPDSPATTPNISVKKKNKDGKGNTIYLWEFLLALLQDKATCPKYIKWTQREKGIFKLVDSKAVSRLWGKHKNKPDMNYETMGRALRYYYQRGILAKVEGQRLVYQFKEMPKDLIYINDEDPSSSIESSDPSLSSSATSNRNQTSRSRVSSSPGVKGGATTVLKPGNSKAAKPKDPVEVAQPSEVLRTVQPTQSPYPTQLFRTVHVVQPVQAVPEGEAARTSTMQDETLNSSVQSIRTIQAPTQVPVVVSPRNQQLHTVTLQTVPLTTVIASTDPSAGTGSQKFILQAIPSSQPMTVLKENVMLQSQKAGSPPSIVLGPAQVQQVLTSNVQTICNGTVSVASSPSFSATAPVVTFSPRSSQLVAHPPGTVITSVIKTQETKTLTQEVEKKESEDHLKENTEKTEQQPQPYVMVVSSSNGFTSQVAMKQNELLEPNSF
# Method in brief: as §1
# EHF = molecular target: T3, EHF (Homo sapiens, UniProt Q9NZC4 1-300)
# T3 sequence: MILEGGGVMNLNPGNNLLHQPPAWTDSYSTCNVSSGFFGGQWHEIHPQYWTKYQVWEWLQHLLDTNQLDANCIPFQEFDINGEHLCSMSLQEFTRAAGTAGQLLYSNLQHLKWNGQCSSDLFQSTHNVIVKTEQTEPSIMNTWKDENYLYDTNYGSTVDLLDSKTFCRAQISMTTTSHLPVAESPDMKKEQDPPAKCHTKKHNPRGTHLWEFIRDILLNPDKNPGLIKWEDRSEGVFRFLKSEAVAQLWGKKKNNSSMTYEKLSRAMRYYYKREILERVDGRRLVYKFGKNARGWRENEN
# Method in brief: as §1
# SPIB = SPIB (Homo sapiens, UniProt Q01892 1-262)
# Chain of SPIB (Q01892 whole entry): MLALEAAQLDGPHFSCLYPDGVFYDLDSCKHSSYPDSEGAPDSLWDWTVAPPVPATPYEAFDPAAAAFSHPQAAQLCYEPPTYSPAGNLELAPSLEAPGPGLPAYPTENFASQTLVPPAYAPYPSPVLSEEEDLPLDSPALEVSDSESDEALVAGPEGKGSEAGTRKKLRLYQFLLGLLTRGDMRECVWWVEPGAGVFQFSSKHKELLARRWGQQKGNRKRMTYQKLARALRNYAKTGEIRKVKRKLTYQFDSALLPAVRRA
# Method in brief: as §1
# ETV5 = ETV5 (Homo sapiens, UniProt P41161 1-510)
# Chain of ETV5 (P41161 whole entry): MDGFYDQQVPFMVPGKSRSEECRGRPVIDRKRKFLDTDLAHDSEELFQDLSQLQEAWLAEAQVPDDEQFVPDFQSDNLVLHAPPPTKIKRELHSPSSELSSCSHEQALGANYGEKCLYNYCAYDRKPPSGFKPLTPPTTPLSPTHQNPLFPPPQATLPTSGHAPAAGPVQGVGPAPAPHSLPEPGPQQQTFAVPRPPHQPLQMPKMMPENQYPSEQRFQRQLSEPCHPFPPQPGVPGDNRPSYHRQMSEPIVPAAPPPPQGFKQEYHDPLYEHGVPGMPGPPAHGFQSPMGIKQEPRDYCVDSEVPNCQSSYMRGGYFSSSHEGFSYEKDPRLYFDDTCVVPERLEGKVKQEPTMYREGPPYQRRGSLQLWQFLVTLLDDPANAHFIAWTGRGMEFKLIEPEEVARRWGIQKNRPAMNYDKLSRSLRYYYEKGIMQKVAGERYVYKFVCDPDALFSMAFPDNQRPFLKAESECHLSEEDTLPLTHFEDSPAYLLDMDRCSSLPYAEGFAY
# Method in brief: as §1
# ELF4 = ELF4 (Homo sapiens, UniProt Q99607 1-663)
# Chain of ELF4 (Q99607 whole entry): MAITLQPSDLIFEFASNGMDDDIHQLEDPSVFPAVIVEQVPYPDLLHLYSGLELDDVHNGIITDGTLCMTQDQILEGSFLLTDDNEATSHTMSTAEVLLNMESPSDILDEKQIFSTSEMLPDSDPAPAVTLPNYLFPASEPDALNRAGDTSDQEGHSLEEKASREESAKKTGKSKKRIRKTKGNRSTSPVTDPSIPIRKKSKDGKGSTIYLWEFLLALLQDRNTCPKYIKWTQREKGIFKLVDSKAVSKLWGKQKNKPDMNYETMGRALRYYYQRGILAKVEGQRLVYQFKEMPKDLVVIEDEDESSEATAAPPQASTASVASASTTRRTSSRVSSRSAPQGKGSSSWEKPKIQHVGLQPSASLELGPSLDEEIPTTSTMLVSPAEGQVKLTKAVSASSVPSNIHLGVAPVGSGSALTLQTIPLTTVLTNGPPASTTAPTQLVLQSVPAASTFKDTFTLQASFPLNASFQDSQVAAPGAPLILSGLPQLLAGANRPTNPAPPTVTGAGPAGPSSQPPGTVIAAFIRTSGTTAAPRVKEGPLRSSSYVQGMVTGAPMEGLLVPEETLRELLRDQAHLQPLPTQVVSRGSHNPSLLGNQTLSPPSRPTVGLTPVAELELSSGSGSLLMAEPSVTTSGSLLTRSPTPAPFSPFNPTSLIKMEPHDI
# Method in brief: as §1
# ELK4 = molecular target: T4, ELK4 (Homo sapiens, UniProt P28324-2 1-405)
# T4 sequence: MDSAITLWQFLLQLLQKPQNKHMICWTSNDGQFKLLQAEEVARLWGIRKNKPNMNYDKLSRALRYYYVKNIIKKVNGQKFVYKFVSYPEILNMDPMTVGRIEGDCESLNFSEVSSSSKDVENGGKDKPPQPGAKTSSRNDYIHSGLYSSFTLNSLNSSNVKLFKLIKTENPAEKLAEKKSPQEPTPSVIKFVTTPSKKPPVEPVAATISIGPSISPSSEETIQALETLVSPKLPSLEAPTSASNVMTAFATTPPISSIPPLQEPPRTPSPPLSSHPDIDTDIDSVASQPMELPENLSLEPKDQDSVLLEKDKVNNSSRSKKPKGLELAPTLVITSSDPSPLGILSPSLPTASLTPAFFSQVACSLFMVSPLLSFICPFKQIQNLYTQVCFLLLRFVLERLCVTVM
# Method in brief: as §1
# ELF3 = molecular target: T5, ELF3 (Homo sapiens, UniProt P78545 1-371)
# T5 sequence: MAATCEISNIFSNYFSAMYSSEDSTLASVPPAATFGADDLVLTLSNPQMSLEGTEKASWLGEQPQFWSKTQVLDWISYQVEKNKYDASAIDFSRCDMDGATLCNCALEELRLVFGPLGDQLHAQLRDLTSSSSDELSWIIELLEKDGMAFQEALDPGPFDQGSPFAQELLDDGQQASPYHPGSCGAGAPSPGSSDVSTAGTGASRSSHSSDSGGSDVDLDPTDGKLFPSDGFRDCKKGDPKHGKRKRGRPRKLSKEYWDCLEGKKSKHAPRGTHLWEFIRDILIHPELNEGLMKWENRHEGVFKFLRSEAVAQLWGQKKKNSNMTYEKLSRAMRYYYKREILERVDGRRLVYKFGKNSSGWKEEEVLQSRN
# Method in brief: as §1
# ERF = molecular target: T6, ERF (Homo sapiens, UniProt P50548 1-548)
# T6 sequence: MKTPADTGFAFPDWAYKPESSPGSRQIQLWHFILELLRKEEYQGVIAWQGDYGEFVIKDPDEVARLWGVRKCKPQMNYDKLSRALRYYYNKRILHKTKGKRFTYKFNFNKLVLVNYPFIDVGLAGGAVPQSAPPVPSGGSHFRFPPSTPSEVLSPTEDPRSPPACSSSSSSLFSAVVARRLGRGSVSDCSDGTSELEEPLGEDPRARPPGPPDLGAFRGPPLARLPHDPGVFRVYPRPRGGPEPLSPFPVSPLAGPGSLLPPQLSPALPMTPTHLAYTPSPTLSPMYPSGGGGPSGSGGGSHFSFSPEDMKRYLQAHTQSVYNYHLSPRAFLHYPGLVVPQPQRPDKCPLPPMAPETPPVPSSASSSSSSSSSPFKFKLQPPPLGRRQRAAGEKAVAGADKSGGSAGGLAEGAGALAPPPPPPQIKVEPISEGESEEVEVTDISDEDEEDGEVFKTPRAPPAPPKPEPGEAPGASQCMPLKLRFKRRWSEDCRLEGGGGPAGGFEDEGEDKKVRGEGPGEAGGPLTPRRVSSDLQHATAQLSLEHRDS
# Method in brief: as §1
# ETV3L = molecular target: T7, ETV3L (Homo sapiens, UniProt Q6ZN32 1-361)
# T7 sequence: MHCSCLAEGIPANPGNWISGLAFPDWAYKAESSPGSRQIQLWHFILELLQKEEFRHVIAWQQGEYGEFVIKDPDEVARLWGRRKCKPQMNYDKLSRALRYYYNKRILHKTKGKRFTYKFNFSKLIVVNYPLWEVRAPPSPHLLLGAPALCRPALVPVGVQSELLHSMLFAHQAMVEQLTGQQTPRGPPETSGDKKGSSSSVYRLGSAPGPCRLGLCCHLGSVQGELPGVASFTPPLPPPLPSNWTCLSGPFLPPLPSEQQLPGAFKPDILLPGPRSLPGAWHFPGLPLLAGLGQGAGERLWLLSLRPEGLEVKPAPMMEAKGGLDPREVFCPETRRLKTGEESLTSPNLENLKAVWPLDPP
# Method in brief: as §1
# ETS2 = molecular target: T8, ETS2 (Homo sapiens, UniProt P15036 1-469)
# T8 sequence: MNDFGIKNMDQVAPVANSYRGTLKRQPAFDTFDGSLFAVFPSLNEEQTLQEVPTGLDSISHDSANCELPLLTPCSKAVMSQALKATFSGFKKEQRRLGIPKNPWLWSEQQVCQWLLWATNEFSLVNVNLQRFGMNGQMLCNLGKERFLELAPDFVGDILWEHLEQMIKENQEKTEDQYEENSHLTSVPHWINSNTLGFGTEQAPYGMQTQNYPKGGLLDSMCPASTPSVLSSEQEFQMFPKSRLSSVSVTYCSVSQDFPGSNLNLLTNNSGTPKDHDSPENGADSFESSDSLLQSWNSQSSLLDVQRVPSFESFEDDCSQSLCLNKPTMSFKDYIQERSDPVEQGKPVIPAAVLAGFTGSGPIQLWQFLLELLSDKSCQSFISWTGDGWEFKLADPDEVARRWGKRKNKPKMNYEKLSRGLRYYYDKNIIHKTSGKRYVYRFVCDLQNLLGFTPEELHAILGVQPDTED
# Method in brief: as §1
# ETV7 = molecular target: T9, ETV7 (Homo sapiens, UniProt Q9Y603 1-341)
# T9 sequence: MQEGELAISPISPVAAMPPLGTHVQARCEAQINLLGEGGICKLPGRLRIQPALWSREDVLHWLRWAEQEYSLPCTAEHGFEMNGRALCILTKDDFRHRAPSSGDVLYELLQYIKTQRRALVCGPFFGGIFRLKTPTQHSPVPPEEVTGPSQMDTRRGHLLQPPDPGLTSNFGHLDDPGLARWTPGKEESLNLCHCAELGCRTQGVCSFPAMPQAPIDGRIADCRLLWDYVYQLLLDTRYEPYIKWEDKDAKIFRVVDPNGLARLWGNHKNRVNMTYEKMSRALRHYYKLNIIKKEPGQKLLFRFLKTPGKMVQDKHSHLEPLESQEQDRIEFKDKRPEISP
# Method in brief: as §1
# ETV6 = ETV6 (Homo sapiens, UniProt P41212 1-452)
# Chain of ETV6 (P41212 whole entry): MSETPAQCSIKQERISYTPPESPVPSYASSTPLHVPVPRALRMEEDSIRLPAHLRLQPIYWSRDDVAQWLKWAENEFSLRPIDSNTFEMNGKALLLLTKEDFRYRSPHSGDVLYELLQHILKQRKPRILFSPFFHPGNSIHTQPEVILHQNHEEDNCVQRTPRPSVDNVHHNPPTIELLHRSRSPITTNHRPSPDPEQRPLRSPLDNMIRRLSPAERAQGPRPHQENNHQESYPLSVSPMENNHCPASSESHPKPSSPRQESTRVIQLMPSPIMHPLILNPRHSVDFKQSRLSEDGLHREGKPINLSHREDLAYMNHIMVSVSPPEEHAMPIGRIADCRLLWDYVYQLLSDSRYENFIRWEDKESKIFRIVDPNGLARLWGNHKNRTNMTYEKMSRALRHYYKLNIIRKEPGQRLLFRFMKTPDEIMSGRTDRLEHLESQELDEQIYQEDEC
# Method in brief: as §1
sequence,measurement,setting,value
TCGAAC,binding signal,ELK1,"1.01 fold enrichment (6-mer frequency, TF over GST control)"
same,binding signal,GABPA,"1.02 fold enrichment (6-mer frequency, TF over GST control)"
same,binding signal,ELF1,"1.09 fold enrichment (6-mer frequency, TF over GST control)"
same,binding signal,EHF,"1.07 fold enrichment (6-mer frequency, TF over GST control)"
same,binding signal,SPIB,"1.03 fold enrichment (6-mer frequency, TF over GST control)"
same,binding signal,ETV5,"1.01 fold enrichment (6-mer frequency, TF over GST control)"
same,binding signal,ELF4,"1.01 fold enrichment (6-mer frequency, TF over GST control)"
same,binding signal,ELK4,"1.05 fold enrichment (6-mer frequency, TF over GST control)"
same,binding signal,ELF3,"1.05 fold enrichment (6-mer frequency, TF over GST control)"
same,binding signal,ERF,"1.07 fold enrichment (6-mer frequency, TF over GST control)"
same,binding signal,ETV3L,"1.07 fold enrichment (6-mer frequency, TF over GST control)"
same,binding signal,ETS2,"1.03 fold enrichment (6-mer frequency, TF over GST control)"
same,binding signal,ETV7,"1.04 fold enrichment (6-mer frequency, TF over GST control)"
same,binding signal,ETV6,"1 fold enrichment (6-mer frequency, TF over GST control)"
